Experimental data: article PMC5540273 (PLoS ONE, 2017)

How the values were obtained:
Conditions in all cases: concentration: 1 μM, replicates: in singlicate; n = 1
[1] = tested on: T1, DCAMKL2
T1 construct: gene DCLK2

[2] = tested on: T2, DCAMKL3
T2 construct: gene DCLK3

[3] = tested on: DDR1
[4] = tested on: DDR2
[5] = tested on: T3, DLK
T3 construct: gene MAP3K12

[6] = tested on: T4, DMPK2
T4 construct: gene CDC42BPG

[7] = tested on: DMPK
[8] = tested on: T5, DRAK1
T5 construct: gene STK17A

[9] = tested on: T6, DRAK2
T6 construct: gene STK17B

[10] = tested on: DYRK1A
[11] = tested on: DYRK1B
[12] = tested on: DYRK2
[13] = tested on: EGFR
[14] = tested on: EIF2AK1
[15] = tested on: EPHA1
[16] = tested on: EPHA2
[17] = tested on: EPHA3
[18] = tested on: EPHA4
[19] = tested on: EPHA5
[20] = tested on: EPHA6
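Also: KINOMEscan kinase panel screen.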

SMILES	%Inh [1] [%]	%Inh [2] [%]	%Inh [3] [%]	%Inh [4] [%]	%Inh [5] [%]	%Inh [6] [%]	%Inh [7] [%]	%Inh [8] [%]	%Inh [9] [%]	%Inh [10] [%]	%Inh [11] [%]	%Inh [12] [%]	%Inh [13] [%]	%Inh [14] [%]	%Inh [15] [%]	%Inh [16] [%]	%Inh [17] [%]	%Inh [18] [%]	%Inh [19] [%]	%Inh [20] [%]
Cc1ccc(O)cc1Nc1ccnc2cc(-c3ccc(CN4CCCCC4)o3)ccc12 [GW557777]	10	0	98.1	94.5	0	7	0	10	0	0	0	2	46	0	99.7	94.5	94.9	96.2	99.8	90
CN(c1ccc2c(c1)nc(NCc1ccccc1)n2C)c1ccnc(Nc2ccc(CS(C)(=O)=O)cc2)n1.Cl [GW811603]	0	99.4	99.5	100	14	0	9	0	0	5	0	0	0	0	0	13	27	0	10	0
Fc1cc(Cl)ccc1Nc1ccnc2cc(-c3ccc(CN4CCSCC4)o3)ccc12 [GW560106]	0	42	96.1	69	46	0	8	23	0	0	0	13	71	0	91.1	31	19	10	0	52
Cc1cccc(Nc2nc(N[C@H]3CCCC[C@H]3N)ncc2C(N)=O)c1.Cl [GSK986310]	3	35	6	0	19	21	59	4	18	26	37	24	38	22	26	11	58	6	2	6
Cl.O=C(Nc1ccc(Oc2ccc3[nH]c(NC(=O)c4ccco4)nc3c2)cc1)Nc1cc(C(F)(F)F)ccc1F [GW683134]	7	0	100	95.7	22	0	0	0	0	13	6	0	44	4	91.8	95.2	20	93.6	48	96.4
Cc1ccccc1CC(=O)N1CCc2cc(-c3cn(C)c4ncnc(N)c34)ccc21 [GSK2603346]	0	0	56	13	4	74	0	0	0	17	4	4	22	90.1	13	5	0	0	0	10
COc1cc(Nc2nccc(N3CCC(NC(=O)Nc4ccc5c(c4)OCO5)C3)n2)cc(OC)c1OC (stereo not shown) [GSK1379766]	7	0	0	6	53	10	0	0	4	12	0	0	0	0	14	0	0	7	0	4
CC(C)(C)c1ccc(C(=O)Nc2cn3cc(-n4ccnc4)ccc3n2)cc1	0	0	0	2	0	4	0	20	35	91.4	94.8	67	9	0	0	0	16	0	0	12
CN(c1ccc(NC(=O)Nc2cccc(Cl)c2)cc1)c1ccnc(N)n1.Cl [GW830707]	0	4	97.7	99.3	0	0	4	0	17	0	14	14	10	0	8	18	15	17	33	48
Cn1cc(-c2ccc3c(c2)CCN3C(=O)Cc2cc(F)cc(F)c2F)c2c(N)ncnc21 [GSK2634140]	0	0	72	27	31	56	0	0	0	16	4	5	16	80	4	9	0	6	0	1
Cc1ccc(C)c(NC(=O)Nc2ccc(C)c(-c3ccc(C(=O)Nc4ccncc4)cc3)c2)c1 [GSK1398473]	0	13	99.8	72	0	1	4	0	0	36	25	10	35	0	0	19	0	29	15	16
Cc1ccc(NC(=O)c2ccc(Cl)c(Cl)c2)cc1-c1ccc(C(=O)Nc2ccncc2)cc1 [GSK1398460]	10	17	100	69	0	0	0	0	3	14	6	7	32	7	13	14	1	32	12	18
Nc1ncnc2scc(-c3ccc(NC(=O)Cc4cc(F)ccc4F)cc3)c12.O=C(O)C(F)(F)F [SB-731254-M]	11	16	58	24	0	23	6	3	10	12	0	0	80	95.2	13	100	21	24	0	0
Nc1cccc(-c2ccc3c(N)n[nH]c3c2)c1 [GSK2193613]	0	0	0	0	43	0	33	95.1	0	24	0	74	0	0	9	5	15	0	0	3
CCNc1nccc(-c2c(-c3ccc(F)cc3)ncn2C2CCN(C)CC2)n1	0	5	70	4	0	8	0	16	0	0	0	100	0	0	0	0	0	5	0	0
CC(C)NCC(Cc1ccccc1)NC(=O)c1cc(Br)c(-c2ccnc3[nH]ccc23)s1.Cl.Cl (stereo not shown) [GSK1383281]	0	54	0	13	24	50	32	0	4	17	29	33	26	0	6	0	8	0	0	0
Cc1ccc(O)cc1Nc1ccnc2ccc(C(C)(C)C)cc12 [GW856805]	18	0	40	60	0	5	3	12	0	0	19	19	37	44	99	92.9	71	91.3	99.3	79
CC(=O)Nc1cn2nc(Oc3cccc(NC(=O)c4cccc(C(F)(F)F)c4)c3)ccc2n1	24	9	98.3	100	0	1	0	0	11	0	0	0	58	0	75	99.2	65	96	96.2	94.3
Cc1ccc(NC(=O)c2ccnc(N3CCCCC3)c2)cc1-c1ccc(C(=O)NCC2CC2)cc1 [GW775610]	0	4	99	93.6	5	0	0	0	0	40	29	2	26	0	0	5	6	0	31	0
Cl.N#CCc1ccc(Nc2nccc(Nc3ccc(Oc4ccccc4)cc3)n2)cc1 [GW639905]	0	1	32	5	35	0	0	22	0	19	0	8	33	5	1	9	0	0	0	0
